Measured values from the supplement of paper PMC13380429.
Where a name gives a salt, the structure may show the parent alone.

Assays:
[1] = test system: Vero E6 infected with SARS-CoV-2; assay: morphology score (similarity to uninfected cells); higher = more like uninfected cells; settings: 24 h
[2] = test system: Vero E6 infected with SARS-CoV-2; assay: SARS-CoV-2 infection rate relative to infected DMSO; higher = more infection, active = 60 or less; settings: 24 h

| Compound | morphology score [1] | SARS-CoV-2 infection rate [2] |
| --- | --- | --- |
| CCCCCCCCCCCC1=C(O)C(=O)C=C(O)C1=O [embelin] (10 µM) | -0.0413 | 106% (inactive) |
| OCCN1C[C@H](O)[C@@H](O)[C@H](O)[C@H]1CO [miglitol] (10 µM) | 0.11 | 106% (inactive) |
| C=CC1=C(C)C2=CC3=NC(=C(CC(=O)O)C4=NC(=C(C)C4=C(O)O)C=c4[nH]c(c(C)c4CC)=CC1=N2)C(CCC(=O)O)C3C (stereo not drawn) [chlorophyllin] (10 µM) | 0.148 | 94% (inactive) |
| Cc1cc([C@@H](C)Nc2ccccc2C(=O)O)c2nc(N3CCOCC3)cc(=O)n2c1 (10 µM) | -0.0702 | 105% (inactive) |
| CC(C)=CCC[C@](C)(O[C@@H]1O[C@H](CO)[C@@H](O)[C@H](O)[C@H]1O)[C@H]1CC[C@]2(C)[C@@H]1[C@H](O)C[C@@H]1[C@@]3(C)CC[C@H](O)C(C)(C)[C@@H]3CC[C@]12C [ginsenoside-C-K] (10 µM) | 0.0257 | 118% (inactive) |
| CC/C(=C(\c1ccc(O)cc1)c1ccc(OCCNC)cc1)c1ccccc1 [Endoxifen HCl] (10 µM) | 0.817 | 26% (active) |
| C[C@@]1(F)[C@H](O)[C@@H](CO)O[C@H]1n1ccc(N)nc1=O (10 µM) | 0.0439 | 104% (inactive) |
| CCc1cc(Cl)c(OC)c(C(=O)NC[C@@H]2CCCN2CC)c1O [eticlopride] (10 µM) | 0.426 | 63.5% (inactive) |
| CN1CCN(c2cc3c(cc2F)c(=O)c(C(=O)O)cn3-c2ccc(F)cc2)CC1 [difloxacin] (10 µM) | -0.0785 | 99.5% (inactive) |
